The record followed here is paper PMC7862700, “An all-to-all approach to the identification of sequence-specific readers for epigenetic DNA modifications on cytosine”.

Holding throughout (assay): DAPPL (digital affinity profiling via proximity ligation, sequencing); 10 mM Tris-HCl pH 7.5, 50 mM NaCl, 1 mM DTT, 4% glycerol, room temperature, 30 min; GST-TFs on glutathione beads, 16-mer random dsDNA library, 0.1% formaldehyde crosslink after washing; high values mean tight binding
Holding throughout (settings): protein: recombinant; tags: N-terminal GST; dsDNA, one strand shown

The target of assay [1] is T1, FEV (Homo sapiens, UniProt Q99581 1-238).
T1 sequence: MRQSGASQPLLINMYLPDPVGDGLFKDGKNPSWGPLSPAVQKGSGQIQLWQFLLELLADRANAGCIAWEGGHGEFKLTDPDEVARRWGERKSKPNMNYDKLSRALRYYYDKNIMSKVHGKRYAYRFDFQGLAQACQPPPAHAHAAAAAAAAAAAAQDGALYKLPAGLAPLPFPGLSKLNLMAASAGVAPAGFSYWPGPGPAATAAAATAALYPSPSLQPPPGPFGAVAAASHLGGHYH
The procedure, abridged:
(§1)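 Binding signal is given per hexamer as its read frequency for a factor divided by its frequency in the tag-only sample. GST-fused human transcription factors were expressed in yeast, captured on glutathione beads, barcoded with DNA and pooled with that sample, then incubated with 200 nmole of a 16-mer random double-stranded DNA library in Tris/NaCl/DTT/glycerol buffer for 30 min at room temperature. The pools were then washed, crosslinked, proximity-ligated, amplified by PCR and sequenced on an Illumina NextSeq500.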

Assay [2] concerns the target ETV5 (Homo sapiens, UniProt P41161 1-510). The method in brief:
as §1

Assay [3] concerns the target T2, SPIC (Homo sapiens, UniProt Q8N5J4 1-248).
T2 sequence: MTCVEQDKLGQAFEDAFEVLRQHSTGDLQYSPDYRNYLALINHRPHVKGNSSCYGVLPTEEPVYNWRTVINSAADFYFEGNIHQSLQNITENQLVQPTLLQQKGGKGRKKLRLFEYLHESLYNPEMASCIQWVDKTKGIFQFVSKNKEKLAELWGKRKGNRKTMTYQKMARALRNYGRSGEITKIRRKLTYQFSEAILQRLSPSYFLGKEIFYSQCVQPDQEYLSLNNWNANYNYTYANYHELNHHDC
The procedure, abridged:
as §1

The target in assay [4] is ELF4 (Homo sapiens, UniProt Q99607 1-663). The procedure, abridged:
as §1

Assay [5] concerns the target T3, ELK4 (Homo sapiens, UniProt P28324-2 1-405).
T3 sequence: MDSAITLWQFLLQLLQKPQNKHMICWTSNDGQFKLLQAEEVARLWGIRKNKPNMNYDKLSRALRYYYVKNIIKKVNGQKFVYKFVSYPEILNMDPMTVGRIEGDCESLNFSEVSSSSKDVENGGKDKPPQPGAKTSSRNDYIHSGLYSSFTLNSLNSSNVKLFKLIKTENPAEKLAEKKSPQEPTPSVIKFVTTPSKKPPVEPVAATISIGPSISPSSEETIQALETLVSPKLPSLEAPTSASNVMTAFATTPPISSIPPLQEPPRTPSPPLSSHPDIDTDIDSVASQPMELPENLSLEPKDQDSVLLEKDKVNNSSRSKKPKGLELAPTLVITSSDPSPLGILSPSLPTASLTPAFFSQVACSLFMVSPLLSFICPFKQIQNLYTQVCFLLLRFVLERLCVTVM
The procedure, abridged: as §1

The target of assay [6] is T4, ETV2 (Homo sapiens, UniProt O00321 1-342).
T4 sequence: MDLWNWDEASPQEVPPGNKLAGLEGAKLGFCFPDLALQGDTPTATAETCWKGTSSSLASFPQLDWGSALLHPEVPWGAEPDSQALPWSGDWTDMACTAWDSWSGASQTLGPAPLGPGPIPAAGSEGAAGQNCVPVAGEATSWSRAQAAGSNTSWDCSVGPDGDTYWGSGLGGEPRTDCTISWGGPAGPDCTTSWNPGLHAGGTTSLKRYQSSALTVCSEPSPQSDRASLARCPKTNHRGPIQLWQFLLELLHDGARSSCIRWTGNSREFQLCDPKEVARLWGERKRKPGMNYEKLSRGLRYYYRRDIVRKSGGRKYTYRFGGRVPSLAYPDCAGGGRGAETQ
The procedure, abridged: as §1

In assay [7] the target is T5, ELF3 (Homo sapiens, UniProt P78545 1-371).
T5 sequence: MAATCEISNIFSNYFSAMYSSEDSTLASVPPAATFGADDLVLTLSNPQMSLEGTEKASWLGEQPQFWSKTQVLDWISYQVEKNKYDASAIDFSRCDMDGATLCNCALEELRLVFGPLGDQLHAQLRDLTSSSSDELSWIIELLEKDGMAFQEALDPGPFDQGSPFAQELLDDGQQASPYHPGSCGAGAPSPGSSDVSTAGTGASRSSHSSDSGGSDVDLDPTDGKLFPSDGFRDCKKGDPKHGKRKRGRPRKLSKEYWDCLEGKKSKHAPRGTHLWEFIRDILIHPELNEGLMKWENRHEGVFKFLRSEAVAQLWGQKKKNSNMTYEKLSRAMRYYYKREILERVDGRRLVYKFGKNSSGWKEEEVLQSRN
The method in brief:
as §1

Assay [8] deals with ETV1 (Homo sapiens, UniProt P50549 1-477). The method in brief: as §1
Assay [9] addresses CRX (Homo sapiens, UniProt O43186 1-299). The method in brief: as §1

ETV5, sequence (P41161 whole entry): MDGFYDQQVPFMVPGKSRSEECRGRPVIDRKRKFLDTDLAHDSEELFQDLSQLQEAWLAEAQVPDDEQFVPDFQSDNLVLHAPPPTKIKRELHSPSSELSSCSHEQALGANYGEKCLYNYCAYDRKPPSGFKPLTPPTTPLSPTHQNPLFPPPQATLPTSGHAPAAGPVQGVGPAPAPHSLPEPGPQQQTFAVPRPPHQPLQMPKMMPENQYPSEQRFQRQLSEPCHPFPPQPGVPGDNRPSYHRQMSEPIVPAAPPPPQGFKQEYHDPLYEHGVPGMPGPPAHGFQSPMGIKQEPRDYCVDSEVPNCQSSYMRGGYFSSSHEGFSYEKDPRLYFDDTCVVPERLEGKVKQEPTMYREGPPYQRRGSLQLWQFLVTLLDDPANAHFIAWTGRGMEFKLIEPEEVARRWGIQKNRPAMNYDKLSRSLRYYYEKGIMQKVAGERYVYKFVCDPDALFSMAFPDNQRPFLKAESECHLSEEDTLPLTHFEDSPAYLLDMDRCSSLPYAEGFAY
ELF4, sequence (Q99607 whole entry): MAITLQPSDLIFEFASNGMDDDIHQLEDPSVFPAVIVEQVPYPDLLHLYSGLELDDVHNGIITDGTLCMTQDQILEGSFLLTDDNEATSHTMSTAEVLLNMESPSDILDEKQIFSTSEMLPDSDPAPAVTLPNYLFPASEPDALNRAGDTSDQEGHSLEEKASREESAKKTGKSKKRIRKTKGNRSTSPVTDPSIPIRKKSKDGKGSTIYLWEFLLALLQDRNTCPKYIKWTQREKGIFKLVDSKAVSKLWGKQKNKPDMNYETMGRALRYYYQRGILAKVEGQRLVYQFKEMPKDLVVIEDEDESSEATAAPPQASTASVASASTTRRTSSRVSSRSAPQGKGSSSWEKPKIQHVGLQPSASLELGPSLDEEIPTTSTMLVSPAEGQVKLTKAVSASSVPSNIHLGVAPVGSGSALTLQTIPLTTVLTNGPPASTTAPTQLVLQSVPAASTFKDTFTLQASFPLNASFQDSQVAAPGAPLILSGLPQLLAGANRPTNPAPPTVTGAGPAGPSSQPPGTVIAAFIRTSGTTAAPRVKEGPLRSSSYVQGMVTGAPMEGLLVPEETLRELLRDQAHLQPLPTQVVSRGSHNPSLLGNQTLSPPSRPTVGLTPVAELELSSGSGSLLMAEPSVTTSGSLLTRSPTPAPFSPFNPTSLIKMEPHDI
ETV1, sequence (P50549 whole entry): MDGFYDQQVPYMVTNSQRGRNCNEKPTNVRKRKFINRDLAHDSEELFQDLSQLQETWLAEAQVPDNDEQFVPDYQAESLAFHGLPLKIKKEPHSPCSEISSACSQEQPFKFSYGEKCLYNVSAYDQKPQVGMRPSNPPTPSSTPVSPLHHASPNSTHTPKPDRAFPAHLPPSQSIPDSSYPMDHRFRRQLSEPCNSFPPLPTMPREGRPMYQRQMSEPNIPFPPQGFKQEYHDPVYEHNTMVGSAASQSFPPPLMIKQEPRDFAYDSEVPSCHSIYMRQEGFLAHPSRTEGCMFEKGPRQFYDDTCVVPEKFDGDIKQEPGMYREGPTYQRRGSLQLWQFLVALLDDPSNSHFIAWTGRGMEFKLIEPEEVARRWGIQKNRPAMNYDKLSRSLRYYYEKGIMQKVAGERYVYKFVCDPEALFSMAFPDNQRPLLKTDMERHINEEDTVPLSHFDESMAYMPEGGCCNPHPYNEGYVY
CRX, sequence (O43186 whole entry): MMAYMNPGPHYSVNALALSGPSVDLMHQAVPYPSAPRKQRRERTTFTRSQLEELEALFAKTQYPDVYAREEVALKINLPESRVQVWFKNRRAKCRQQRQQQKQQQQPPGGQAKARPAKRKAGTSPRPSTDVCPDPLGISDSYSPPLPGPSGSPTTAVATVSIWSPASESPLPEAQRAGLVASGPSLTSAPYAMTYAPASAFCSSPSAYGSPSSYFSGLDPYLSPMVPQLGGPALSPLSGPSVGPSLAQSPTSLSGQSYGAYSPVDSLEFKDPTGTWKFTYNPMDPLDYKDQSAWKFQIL

For the sequence CTGTGC, the binding signal in assay [1] is 1.03 fold enrichment (6-mer frequency, TF over GST control); in [2], 1.17 fold enrichment (6-mer frequency, TF over GST control); in [3], 1.27 fold enrichment (6-mer frequency, TF over GST control); in assay [4], 1.21 fold enrichment (6-mer frequency, TF over GST control); in [5] it was 1.12 fold enrichment (6-mer frequency, TF over GST control); in assay [6], 1.25 fold enrichment (6-mer frequency, TF over GST control). The binding signal in assay [7] is 1.08 fold enrichment (6-mer frequency, TF over GST control); in assay [8] it was 1.12 fold enrichment (6-mer frequency, TF over GST control).

On to GTATGG, for which the binding signal was 1.01 fold enrichment (6-mer frequency, TF over GST control) in assay [1]; 1.02 fold enrichment (6-mer frequency, TF over GST control) in assay [2]; 1.08 fold enrichment (6-mer frequency, TF over GST control) in assay [3]; 1.02 fold enrichment (6-mer frequency, TF over GST control) in assay [4]; 1.01 fold enrichment (6-mer frequency, TF over GST control) in assay [5]; 1.03 fold enrichment (6-mer frequency, TF over GST control) in assay [6]. For the same sequence, the binding signal in assay [7] is 1.04 fold enrichment (6-mer frequency, TF over GST control); in assay [8] it was 1.16 fold enrichment (6-mer frequency, TF over GST control).

Consider TGCACC, for which the binding signal was 1.23 fold enrichment (6-mer frequency, TF over GST control) in [1]; 1.12 fold enrichment (6-mer frequency, TF over GST control) in assay [2]; 1.14 fold enrichment (6-mer frequency, TF over GST control) in assay [3]; 1.19 fold enrichment (6-mer frequency, TF over GST control) in [4]; 1.3 fold enrichment (6-mer frequency, TF over GST control) in [5]; 1.13 fold enrichment (6-mer frequency, TF over GST control) in assay [6]. Besides, the binding signal was 1.21 fold enrichment (6-mer frequency, TF over GST control) in [7] and 1.13 fold enrichment (6-mer frequency, TF over GST control) in [8].

In the case of CGGCAT, the binding signal in [1] is 1.09 fold enrichment (6-mer frequency, TF over GST control); in assay [2], 1.13 fold enrichment (6-mer frequency, TF over GST control); in [3] it was 1.18 fold enrichment (6-mer frequency, TF over GST control); in assay [4] it was 1.06 fold enrichment (6-mer frequency, TF over GST control); in [5] it was 1.1 fold enrichment (6-mer frequency, TF over GST control); in assay [6] it was 1.25 fold enrichment (6-mer frequency, TF over GST control). For the same sequence, the binding signal in [7] is 1.02 fold enrichment (6-mer frequency, TF over GST control); in [8], 1.19 fold enrichment (6-mer frequency, TF over GST control).

Consider CGCCGC, for which the binding signal in assay [1] was 1.24 fold enrichment (6-mer frequency, TF over GST control); in assay [2] it was 1.13 fold enrichment (6-mer frequency, TF over GST control); in assay [3], 1.22 fold enrichment (6-mer frequency, TF over GST control); in assay [4] it was 1.26 fold enrichment (6-mer frequency, TF over GST control); in assay [5], 1.05 fold enrichment (6-mer frequency, TF over GST control); in [6], 1.03 fold enrichment (6-mer frequency, TF over GST control). Also, the binding signal is 1.26 fold enrichment (6-mer frequency, TF over GST control) in assay [7] and 1.29 fold enrichment (6-mer frequency, TF over GST control) in [8].

ACCACT: the binding signal is 1.35 fold enrichment (6-mer frequency, TF over GST control) in assay [1]; 1.29 fold enrichment (6-mer frequency, TF over GST control) in assay [2]; 1.38 fold enrichment (6-mer frequency, TF over GST control) in [3]; 1.31 fold enrichment (6-mer frequency, TF over GST control) in assay [4]; 1.29 fold enrichment (6-mer frequency, TF over GST control) in [5]; 1.27 fold enrichment (6-mer frequency, TF over GST control) in assay [6]. Besides, the binding signal in [7] is 1.23 fold enrichment (6-mer frequency, TF over GST control); in [9], 1.04 fold enrichment (6-mer frequency, TF over GST control); in assay [8], 1.2 fold enrichment (6-mer frequency, TF over GST control).

CATATC: the binding signal in [1] was 1.4 fold enrichment (6-mer frequency, TF over GST control); in [2], 1.36 fold enrichment (6-mer frequency, TF over GST control); in assay [3], 1.23 fold enrichment (6-mer frequency, TF over GST control); in [4], 1.29 fold enrichment (6-mer frequency, TF over GST control); in assay [5], 1.24 fold enrichment (6-mer frequency, TF over GST control); in [6], 1.41 fold enrichment (6-mer frequency, TF over GST control). Moreover, the binding signal in [7] is 1.28 fold enrichment (6-mer frequency, TF over GST control); in [8], 1.41 fold enrichment (6-mer frequency, TF over GST control).
